From the supplement of paper PMC9023506
Structures can show the parent of a compound that is named as a salt.

Test system: Danio rerio larvae (5 dpf)
Assay: activity during period 15 (no stimuli), difference vs DMSO (percentage points (treated minus DMSO)); higher = more of the behaviour than the DMSO vehicle control
Settings: 10 µM; exposure time: 3 h pre-incubation + 3 h imaging
Procedure: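 5-dpf wild-type zebrafish larvae were imaged in 96-well plates. They were treated with 190 Tocris FDA-approved drugs at 10 µM (1 µl/ml DMSO) for 3 h before and 3 h during imaging at 28.5 °C, 48 larvae per drug. Automated image analysis gave % time moving and optomotor responses. Values are drug group mean minus DMSO vehicle mean (n=844), in percentage points, for 10 behaviours.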

Compound | activity during period 15
CN1C[C@H](C(=O)N[C@]2(C)O[C@@]3(O)[C@@H]4CCCN4C(=O)[C@H](Cc4ccccc4)N3C2=O)C[C@@H]2c3cccc4[nH]cc(c34)C[C@H]21 [Dihydroergotamine mesylate] | 1.37
CC(O)(CS(=O)(=O)c1ccc(F)cc1)C(=O)Nc1ccc(C#N)c(C(F)(F)F)c1 (configuration not stated) [Bicalutamide] | 5.81
O=c1[nH]c2ccccc2n1C1CCN(CCCC(c2ccc(F)cc2)c2ccc(F)cc2)CC1 [Pimozide] | -8.89
C=CCN1C[C@H](C(=O)N(CCCN(C)C)C(=O)NCC)C[C@@H]2c3cccc4[nH]cc(c34)C[C@H]21 [Cabergoline] | -8.5
N[C@@H]1C[C@H]1c1ccccc1 [Tranylcypromine hydrochloride] | -10.3
CCN(C)C(=O)Oc1cccc([C@H](C)N(C)C)c1 [Rivastigmine tartrate] | -7.13
COc1cc2c(cc1OC)C1CC(=O)C(CC(C)C)CN1CC2 (configuration not stated) [Tetrabenazine] | 3.06
CC(C)C[C@H]1C(=O)N2CCC[C@H]2[C@]2(O)O[C@](NC(=O)[C@@H]3C=C4c5cccc6[nH]c(Br)c(c56)C[C@H]4N(C)C3)(C(C)C)C(=O)N12 [Bromocriptine mesylate] | 3.6
CC[C@@H](C(N)=O)N1CCCC1=O [Levetiracetam] | 4.21
C=C1C[C@@H]2[C@H](CC[C@]3(C)C(=O)CC[C@@H]23)[C@@]2(C)C=CC(=O)C=C12 [Exemestane] | -15.7
COc1ccc(C(CN(C)C)C2(O)CCCCC2)cc1 (configuration not stated) [Venlafaxine hydrochloride] | -20.4
Cc1cccc([C@H](C)c2c[nH]cn2)c1C [Dexmedetomidine hydrochloride] | -35.2
